Pin1 inhibitor: blocks the human prolyl isomerase Pin1; Q13526; Pin1 FP peptide displacement, HiFluor488, 10 min; Potency, µM (doses to about 115 µM), without a hit: at the top dose activity, negative = inhibition, usual class: inhibitors; actives 0.009% (n = 390,000); AID 504891; active = well fitted inhibition curve with a large enough effect in the polarisation, with a control signal flat, not every such curve was filed as active; inconclusive = small, poorly fitted or top-dose-only effect, or effect the other way, or a change in a side signal; inactive = no such curve, though single readings can be large or run the other way; the % refers to the polarisation; note: potency is the fitted concentration of half-maximal effect
PI5P4Ka inh: inhibitors of human PI5P4K alpha; max response, %; AID 652105; actives 1.2% (n = 330,000); PI5P4Kalpha enzyme, ADP-Glo luminescence, 60 min; active compounds read low; active = max response of -50% or lower; inconclusive = between -30% and -50%; inactive = -30% or higher; note: value at the top dose of about 77 µM
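Human PI5P4Kalpha with substrate in 0.038 M HEPES pH 7.4, 0.28 mM EGTA, 0.1% CHAPS, 5% DMSO; reaction started with 5 microM ATP (final), 60 min at room temperature. ADP formed read by ADP-Glo luminescence.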
PI4K2A inh: blocks human PI4K2A kinase activity. Q9BTU6. purified PI4K2A, ADP-Glo luminescence, 1 h; active compounds read low. activity change, negative = inhibition, % at 76.9 µM. actives 0.13% (n = 420,000). AID 1346378; in the data active = activity change below about -50%; inconclusive = mostly about -30% to -49%;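 note: -100% = wells without enzyme as full effect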
Target sequence (Q9BTU6 whole entry, looked up): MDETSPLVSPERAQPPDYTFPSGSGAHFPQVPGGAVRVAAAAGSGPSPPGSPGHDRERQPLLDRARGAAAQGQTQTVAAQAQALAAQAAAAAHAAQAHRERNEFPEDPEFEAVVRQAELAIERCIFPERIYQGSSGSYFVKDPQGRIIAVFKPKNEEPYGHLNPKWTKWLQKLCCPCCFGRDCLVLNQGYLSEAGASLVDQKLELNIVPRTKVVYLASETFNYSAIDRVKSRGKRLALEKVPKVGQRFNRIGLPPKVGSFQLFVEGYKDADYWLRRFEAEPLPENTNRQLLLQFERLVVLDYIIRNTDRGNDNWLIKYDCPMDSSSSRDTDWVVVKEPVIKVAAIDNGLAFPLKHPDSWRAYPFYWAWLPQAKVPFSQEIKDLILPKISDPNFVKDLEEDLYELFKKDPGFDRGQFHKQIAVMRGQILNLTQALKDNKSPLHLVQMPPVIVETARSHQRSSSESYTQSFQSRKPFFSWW
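ADP-Glo luminescence measured ADP generated by PI4K2A enzyme (4 ug/mL before mixing) with 1.2 mM PI substrate (pre-mix) and 300 microM ATP (pre-mix). Tris pH7.5 buffer with MgCl2, Triton X-100; 1 h reaction at ambient temperature.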
Tb PGK inh: inhibitors of T. brucei phosphoglycerate kinase. actives 0.043% (n = 380,000). AID 602233. P07378. Potency, µM (top dose mostly 57.5 µM), inactives show at the top dose activity change, negative = inhibition, hits mostly inhibitors. PGK/GAPDH coupled, Kinase-Glo luminescence, 60 min; active = well fitted inhibition curve with a large enough effect; inconclusive = small, poorly fitted or top-dose-only effect; inactive = no such curve, though single readings can be large or run the other way; note: potency is the fitted concentration of half-maximal effect; nearly all actives have a fitted effect of over 60% in size
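Luminescent ATP detection (Kinase-Glo Plus) follows a 60-minute room-temperature incubation, with wells lacking PGK as controls. Buffer: 100 mM TEA (pH 7.6), 5 mM MgCl2, 0.01% Tween-20. Coupling enzyme GAPDH (100 nM final) supplies unstable 1,3-BPG in-well.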
Numbers without * were called inactive; i = inactive; ? = inconclusive; . = not tested or not shown. This excerpt belongs to a sample that is enriched for hits. Unless noted, % is set by controls: 0 for no effect and ±100 for the full control effect.

SMILES | Pin1 inhibitor | PI5P4Ka inh | PI4K2A inh | Tb PGK inh
CSc1nc2ccc(S(=O)(=O)N3CCOCC3)cc2s1 | 4% | . | -1 | 1%
COc1ccccc1C(=O)NC(=S)NNC(=O)c1sc2ccccc2c1Cl | 0% | -52* | 1 | 7%
CC(C)C[C@H](NC(=O)[C@H](Cc1ccccc1)NC(=O)c1cnccn1)B(O)O | . | . | 3 | .
O=S(=O)(/N=S1\CC=CCN1S(=O)(=O)c1ccccc1)c1ccccc1 (centres undefined) | -7% | -50* | -9 | 2%
C=CCn1c(=O)[nH]c2cc(C(=O)N3CCN(c4cccc(Cl)c4)CC3)ccc2c1=O | ? | -53* | -9 | -2%
C=C(C)C(=O)Nc1cccc(C2=NOC3(C2)C[C@@H](C(N)=O)N(C(=O)CC(c2ccccc2)c2ccccc2)C3)c1 (some centres undefined) | -5% | ? | -5 | 8.9µM*
O=C(O)c1cc([N+](=O)[O-])cc2c1nnn2O | -3% | -67* | -22 | -24%
CCCNC(=O)N(C)C[C@@H]1Oc2ncc(Br)cc2C(=O)N([C@H](C)CO)C[C@@H]1C | . | 0 | 6 | -3%
Cn1c(SCC(=O)Nc2nc3ccccc3s2)ncc(C(=O)Nc2ccc(Cl)cc2)c1=O | -5% | . | -1 | -3%
COc1cc(Br)c(C(=O)c2nccc3cc(OC)c(OC)cc23)cc1OC | 0% | -7 | -52* | -4%
CCN1C(=O)[C@@H]2[C@@H](c3ccc(-c4cccc(Cl)c4)c(OC)c3)N3CCCC[C@@]3(C(=O)OC)[C@@H]2C1=O | 57% | 11 | -2 | 10%
Cc1nc(C(F)(F)F)ccc1C(=O)N1CCC(C)(C(=O)NS(=O)(=O)C2CC2)C1 (centres undefined) | . | 1 | 2 | .
COC(=O)CCCCCN1C(=O)NC(c2ccccc2)C(C(=O)OCc2ccccc2)=C1C (centres undefined) | ? | 1 | -1 | 4%
COc1ccc(NC(=S)NC(NC(=O)CCl)C(Cl)(Cl)Cl)c([N+](=O)[O-])c1 (centres undefined) | -7% | -55* | -21 | -3%
Cc1nc(CSc2nsc(/C=C/N(C)C)c2C#N)cs1 | ? | ? | 0 | 4%
CC(C)NC(=S)NNc1nc2ccccc2s1 | -4% | -67* | -3 | 0%
O=C(O)c1ccc2c(c1)S(=O)(=O)c1cc(Cl)ccc1C2=O | -8% | -52* | -3 | -6%
CCNc1nc(C#N)nc2c1ncn2-c1cccc(Cl)c1 | 14% | . | . | .
O=C(NN1C(=O)/C(=C\c2ccc(O)c([N+](=O)[O-])c2)SC1=S)c1ccccc1Cl | ? | -78* | -9 | -8%
COc1cccc(C(=O)NCC(=O)OCc2cc(=O)n3c(C)csc3n2)c1 | 0% | . | 0 | 9%
CC1=CC(=O)c2ccccc2C1=O | -2% | 0 | -5 | 2%
Nc1c(C(=O)NC2CC2)sc2nc3c(c(-c4ccco4)c12)CC/C3=C/c1ccco1 | . | -96* | -74* | ?
Cc1cc(Nc2ccccc2Cl)n2nc(-c3ccco3)nc2n1 | 8% | . | -1 | -1%
Cc1ccc(C(=O)CSc2nc3cc(C(=O)NC4CCCC4)ccc3c(=O)n2CC2CCCO2)c(C)c1 (centres undefined) | 0% | . | -1 | 2%
CN(C)c1ccc(C=c2c3ccccc3n3c2cc(-c2ccc(Cl)cc2)[n+]3C)cc1 | ? | -57* | -22 | -13%
SMILES | Pin1 inhibitor | PI5P4Ka inh | PI4K2A inh | Tb PGK inh
COc1ccc(/C=N/NC(=O)c2cc(O)c(O)c(O)c2)cc1Cn1cc([N+](=O)[O-])cn1 | ? | -59* | -9 | ?
Cc1ccc(C)c(NC(=O)CSc2nc(-c3ccccc3)c(C#N)c(=O)[nH]2)c1 | 1% | . | -2 | 2%
O=S(=O)(c1ccccc1)c1cc(O)ccc1O | -2% | 12 | 2 | i
Cc1cc(C)c2c(c1)NC(C(=O)O)C1CC=CC21 (centres undefined) | ? | -79* | -29 | ?
CCn1c(=O)c2[nH]c(Cl)nc2n(CC)c1=O | . | -29 | 3 | 8%
O=C1c2ccccc2C(=O)N1c1cccc(=O)[nH]1 | 1% | . | . | .
CCCOc1cccc(C(=O)N2CCCCC2CCN2CCCCC2)c1 (centres undefined) | -11% | . | 1 | -10%
Cc1ccc(C)c2[nH]c(=O)c(CCNC(=O)c3ccc(S(=O)(=O)N(C)C)cc3)cc12 | -1% | ? | -2 | -5%
COc1ccc(C2C(C#N)=C(N)OC3=C2C(=O)CC(C)(C)C3)cc1 (centres undefined) | -4% | -5 | 14 | -7%
O=C(COc1ccccc1/C=C\c1[nH]c(=O)[nH]c(=O)c1[N+](=O)[O-])Nc1ccccc1 | 4% | -69* | ? | 4%
O=S(=O)(c1ccccc1)N1CCN(c2nccc(-c3cccs3)n2)CC1 | 38% | . | . | .
O=c1[nH]c(/C=C/c2ccccc2Cl)c([N+](=O)[O-])c(=O)[nH]1 | 0% | -69* | -15 | -10%
O=C(O)c1ccc(N/N=C/c2ccc3c(c2)OCO3)cc1 | 8% | ? | -67* | ?
COc1ccccc1CNC(=O)COC(=O)c1c(C)nn(-c2ccccc2)c1Cl | -1% | -1 | -2 | 1%
O=C(CCN1C(=O)/C(=C/c2ccco2)SC1=S)Nc1ccc(C(=O)O)c(O)c1 | ? | -63* | -7 | ?
Cc1ccc(-c2cc(-c3ccc(F)cc3)c(C#N)c(N)n2)o1 | ? | -67* | -1 | -8%
CCOC(=O)C1CCN(c2ncc(-c3ccc4c(c3)OCCCO4)s2)CC1 | -2% | . | . | .
Cc1ccc(NS(=O)(=O)c2cc([N+](=O)[O-])ccc2NNC(=S)Nc2cccc(Cl)c2)c(C)c1 | 1% | -67* | -2 | -19%
O=C1c2ccccc2S(=O)(=O)c2cc(N3CCN(C(=O)c4ccccc4)CC3)ccc21 | ? | 2 | 2 | 7%
CC(C)n1c(=S)[nH]c2c1c(=O)[nH]c(=O)n2C | 4% | -76* | 1 | i
O=C(N1CCOCC1)N1CCN(c2ccccc2F)CC1 | 0% | -2 | -62* | -5%
O=C(O)c1ccc(N/N=C/c2cc3c(cc2[N+](=O)[O-])OCO3)cc1 | -18% | -6 | -8 | -9%

Screening data as filed in PubChem.
